Source: PubChem
This is a sample that favours compounds with a hit; in the whole collection about 21% have one here.
Pf growth 48h – inhibits P. falciparum growth in the first generation, 48 h. P. falciparum luciferase growth in erythrocytes, 48 h. Potency, µM (highest dose often 28.7 µM), hits mostly inhibitors. actives 5.9% (n = 310,000). AID 504832
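Compounds are pin-transferred into medium, infected erythrocytes (2% hematocrit, 0.1% parasitemia final) are added, and plates sit one parasite generation at 37 C in 5% CO2. Detection reagent is then added and luminescence measured.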
Pf growth 96h – inhibits malaria parasite growth, 96 h; P. falciparum luciferase reporter growth, 96 h; Potency, µM (doses to about 28.7 µM), actives largely listed as inhibitors; actives 6.9% (n = 320,000)
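Two parasite generations (96 h, 37 C, 5% CO2) of compound exposure in infected erythrocytes (0.05% parasitemia, 2% hematocrit). Luciferase-reporter P. falciparum; decreased luminescence indicates inhibited growth, aimed at apicoplast-acting delayed death.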
Cycloheximide cs – affects cycloheximide protein synthesis inhibition readout, counter-screen; cell reporter, cycloheximide protein synthesis inhibition counterscreen; actives 12% (n = 300,000); max response, %; in the data active means max response mostly above about 13%, no sharp cut-off; inactive means mostly below about 14%; further: read at 38.3 µM for the half of the compounds with a filed dose
Shiga inhibitor – blocks Shiga toxin action in Vero cells | actives 9.2% (n = 290,000) | inhibition, % at 38.7 µM | Vero cells, Shiga toxin protein synthesis inhibition reporter; in the data active means inhibition mostly above about 28%, no sharp cut-off; inactive means mostly below about 43%
Of the large screens only hits and unclear results are named; the others gave an inactive call. Unless noted, the call rests on the fitted dose curve; in most records, active means well fitted inhibition curve with a large enough effect; inconclusive means small, poorly fitted or top-dose-only effect, or another doubt; inactive means no such curve, though single readings can be large or run the other way.

Cc1ccc(C(=O)CCC(=O)N2CCN(C(=O)c3ccco3)CC2)cc1	none
CCN(CC(=O)Nc1c(F)cccc1F)C(=O)CCC(=O)c1ccc(C)cc1	none (no result: Cycloheximide cs, Shiga inhibitor)
Cc1ccc(C(=O)NCc2ccc3c(c2)OCO3)cc1C	Cycloheximide cs 35, Shiga inhibitor 55 (no result: Pf growth 48h)
O=[N+]([O-])CC1(n2nc3ccccc3n2)CCCCC1	none (no result: Cycloheximide cs, Shiga inhibitor)
Cc1ccc(C(=O)O/N=C(\N)c2ccccc2)c(Cl)c1	Cycloheximide cs 36.1
COc1ccc(C(=O)C2CCCN(Cc3cn[nH]c3-c3ccc(F)cc3)C2)cc1OC (configuration not stated)	none
Cc1ccc(-c2csc3nc(SCC(=O)N(C)C)n(Cc4ccccc4)c(=O)c23)cc1	Pf growth 48h 13.1µM, Pf growth 96h inconclusive
COc1cc(/C=N/OCC(=O)NC23CC4CC(CC(C4)C2)C3)ccc1OCc1ccccc1	Pf growth 48h inconclusive, Pf growth 96h 9.3µM, Cycloheximide cs 36, Shiga inhibitor 101
O=C(c1cc(-c2ccc(Br)cc2)nc2ccccc12)N1CCN(c2ccccc2O)CC1	Pf growth 48h 5.86µM, Pf growth 96h 5.86µM (no result: Cycloheximide cs, Shiga inhibitor)
COc1ccc(Cl)cc1Nc1nc(-c2sc(NC(=O)c3ccco3)nc2C)cs1	Pf growth 48h 14.7µM, Pf growth 96h 5.86µM
COc1ccc(C(=O)/C=C/c2cc(C(=O)O)cc3c2OCOC3)c(O)c1	Pf growth 48h inconclusive
COc1ccc(Cl)cc1NC(=O)N1CCN(c2ccccc2OC)CC1	Pf growth 48h 6.57µM, Pf growth 96h inconclusive
Cc1cccc(C2=N/C(=C\c3cccs3)C(=O)O2)c1	Pf growth 96h inconclusive
Cn1cc(CN2CCCC(C(=O)Nc3cccc(-n4cccn4)c3)C2)cn1 (configuration not stated)	Pf growth 96h inconclusive
Cc1cc(/C=C2\SC(=O)NC2=O)c(C)n1-c1ccc(N(C)C)cc1	none
Cc1ccc(NC(=O)c2ccc(C)c(NC3=NC4CS(=O)(=O)CC4S3)c2)cc1C (configuration not stated)	none
CCCn1cc(S(=O)(=O)c2ccc(OC)cc2)c(=O)c2cc(OC)ccc21	none
Cc1ccc(NC(=O)CN(C)C(=O)c2cc3ccccc3o2)cc1	Pf growth 48h inconclusive
OC1CCN(Cc2ccc(OCc3ccccc3)cc2)CC1	Pf growth 96h 4.1µM, Cycloheximide cs 19 (no result: Shiga inhibitor)
Cc1ccc(NC(=O)c2cccc3c2C(=O)N(C2CCCCC2)C3)c(Cl)c1	Pf growth 48h inconclusive, Pf growth 96h 4.65µM
CC1(c2ccc3noc(-c4ccccc4)c3c2)OCCO1	none (no result: Pf growth 96h)
CCSc1ccc([C@@H]2[C@H]3C(=O)N(C)C(=O)[C@H]3[C@]3(C(=O)OC)CCCCN23)cc1	Pf growth 48h 11.7µM, Pf growth 96h inconclusive (no result: Cycloheximide cs, Shiga inhibitor)
COc1ccc(Oc2cc(C(F)(F)F)nc(N(C)C)n2)cc1	none
COc1cccc(C(=O)CC(C#N)c2ccc(F)cc2)c1 (configuration not stated)	Pf growth 48h inconclusive, Shiga inhibitor 26
N=C(N)c1ccc(OCCCCCOc2ccc(C(=N)N)cc2)cc1	Pf growth 48h 0.262µM, Pf growth 96h 0.037µM
O=c1[nH]c(-[n+]2ccccc2)c(/C=N/N=C(\[O-])c2ccccc2)s1	Cycloheximide cs 18.9, Shiga inhibitor 40.5
Cc1cc(NC(=O)c2cc(C)on2)no1	Cycloheximide cs 8.4 (no result: Pf growth 96h)
O=C(COc1ccc(Br)cc1Cl)NNC(=O)c1ccccc1	none (no result: Cycloheximide cs, Shiga inhibitor)
CC(C)OCCCNc1ncnc2c1[nH]c1ccccc12	Pf growth 48h 5.9µM, Pf growth 96h inconclusive, Cycloheximide cs 16
Cc1[nH]n(-c2ccccc2)c(=O)c1N=Nc1ccc2c(c1)OCCO2	none
O=C(O)CSCC(=O)N1CCN(c2nc3cc(Cl)ccc3s2)CC1	none
Cc1cccc(C)c1NC(=O)NC1(C(=O)N2CCCC2)CCCCC1	none
CC(=O)C(=Nc1ccccc1Cl)NNc1ccc(Cl)cc1	Pf growth 48h 11.7µM, Pf growth 96h 4.65µM
COc1cccc(N=CC2=C(O)CCCC2=O)c1	Cycloheximide cs 30.5
CC(C)CC(=O)NC(=S)Nc1ccc(N2CCOCC2)cc1	Cycloheximide cs 24, Shiga inhibitor 48
CCCCn1c(N)c(N(CCOC)C(=O)CCCc2nc3ccccc3c(=O)[nH]2)c(=O)[nH]c1=O	none (no result: Cycloheximide cs, Shiga inhibitor)
COc1ccc(S(=O)(=O)N2CCOCC2)cc1NC(=O)CSc1ccc(F)cc1	Pf growth 96h inconclusive (no result: Cycloheximide cs, Shiga inhibitor)
COc1ccccc1N1CCN(C(=O)Cc2ccc(Cl)cc2)CC1	Cycloheximide cs 17.0
CCOC(=O)C(=O)c1csc(NC(=O)CCSc2ccc(C)cc2)n1	none
COc1ccc(CCNC(=O)CCC(=O)N2CCOc3ccc(Cl)cc32)cc1OC	none
CNC(=O)COC(=O)[C@@H](Nc1ccc(S(=O)(=O)N2CCOCC2)cc1[N+](=O)[O-])C(C)C	none
CC(C)(C)NC(=O)NC(=O)CN1CCN(S(=O)(=O)c2ccccc2)CC1	none
O=C1N=C(N2CCN(c3ccccc3)CC2)S/C1=C\c1cn[nH]c1-c1ccccc1	Pf growth 48h inconclusive, Pf growth 96h 4.1µM
CCCCOc1ccc(/C=N/NC(=O)c2csc(C)c2C)cc1	Pf growth 48h inconclusive (no result: Pf growth 96h)
COc1ccccc1Cn1nnc2c(=O)[nH]c(C3CCN(C(=O)c4ccc(C)cc4)CC3)nc21	Pf growth 48h inconclusive
Cc1ccc(N(C(=O)Cn2nnc(-c3ccc(F)cc3)n2)C(C(=O)NC(C)(C)C)c2ccncc2)cc1 (configuration not stated)	Pf growth 48h 4.65µM
CC1CCCN(S(=O)(=O)c2ccc3c(c2)n(C)c(=O)c(=O)n3C)C1 (configuration not stated)	none
COc1ccccc1N1CC=C(c2cccc([N+](=O)[O-])c2)NC1=O	none
O=C(CSc1nc2ccccc2n1-c1ccccc1)Nc1ncc(Cl)cc1Cl	Pf growth 48h inconclusive, Pf growth 96h 10µM
COc1ccccc1CN1CC(C(=O)N(Cc2cnn(C)c2)C(C)C)CCC1=O (configuration not stated)	none
CC(C)=CC(=O)Nc1ccc(Br)cc1	Cycloheximide cs 58, Shiga inhibitor 74
OC(COC(c1ccc(Cl)cc1)c1ccc(Cl)cc1)CN1CCCC1 (configuration not stated)	Pf growth 48h inconclusive, Pf growth 96h 4.7µM
O=[N+]([O-])c1cccc(/C=C2\CCC(/C=N/Nc3ccc4ccccc4n3)=C2N2CCOCC2)c1	Pf growth 48h inconclusive, Pf growth 96h 0.41µM, Cycloheximide cs 17
C#CCOCCOCCOCCNc1nc(N2CCN(C(=O)[C@H]([C@@H](C)CC)n3cc([C@@H](N)CC(C)C)nn3)CC2)nc(N2CCN(C(=O)[C@H](Cc3ccc(O)cc3)n3cc([C@@H](N)C(C)CC)nn3)CC2)n1 (some centres not stated)	Pf growth 48h 5.2µM, Pf growth 96h 5.2µM
CN(CC(=O)Nc1ncn[nH]1)S(=O)(=O)c1ccc(Cl)cc1	none
COC(=O)/C=C1\OC(c2ccccc2)=CC1=O	none
CC(=O)Nc1ccc(S(=O)(=O)NCCc2cn3nc(C)c(C)nc3n2)cc1	none
C=CCOc1ccccc1CN1CCC(n2nccc2NC(=O)c2ccccc2)CC1	none
O=C(CCCn1c(=S)[nH]c2cc3c(cc2c1=O)OCO3)N1CCN(c2ccc(Cl)cc2)CC1	none
COc1ccc(/C=N/OCC(=O)NC(c2ccccc2)c2ccccc2)cc1OC	Pf growth 48h 9.3µM, Pf growth 96h 8.3µM
Cc1ccc(S(=O)(=O)NC(CC(C)C)C(=O)Nc2nccs2)cc1 (configuration not stated)	Pf growth 48h inconclusive (no result: Pf growth 96h)
CCC1CCc2c(sc3nc(SCC(=O)NCc4ccco4)n(-c4ccccc4)c(=O)c23)C1 (configuration not stated)	Pf growth 48h 11.7µM
Cc1cccc(C)c1NC(=O)COC(=O)c1cccnc1	none
O=C(Nc1ccc(F)cc1)NC1CCCCC1	Cycloheximide cs 37, Shiga inhibitor 79 (no result: Pf growth 96h)
O=C(CSc1ncn[nH]1)Nc1ccc2c(c1)CCC2	Cycloheximide cs 20
CCOC(=O)C1CCCN(C(=O)c2ccc3nc(-c4ccc(OC)c(OC)c4)c(-c4ccc(OC)c(OC)c4)nc3c2)C1 (configuration not stated)	Pf growth 48h inconclusive
O=C1/C(=C/c2ccncc2)N2CCC1CC2	none
